hgDAF12 agonist = H. glycines DAF-12 receptor agonists, primary screen, cell-based, luminescence, HEK293, GAL4 fusion, UAS-luciferase; activation, % at 6.8 µM; HEK293 GAL4-hgDAF12 UAS-luciferase reporter, agonist luminescence; normalized to butyrate control; hit rate 1.8% among 370,000; Nuclear hormone receptor DAF-12 (Heterodera glycines), GAL4 fusion;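 active = activation above a cutoff set at the mean of all screened compounds plus 3 SD, cut at about 10% in these data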;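 note: 0% = DMSO wells and 100% = sodium butyrate wells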
SMARCA2 act = SMARCA2 (BRM) function activators, primary screen, cell-based, luminescence, high throughput; hit rate 1% among 370,000; activation, % at 9.1 µM; MG213 cells, MMTV-luciferase reporter, dexamethasone, overnight; AID 652017, 2013; in the data active = activation above about 7.8%;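 note: 0% = vehicle wells and 100% = reference activator wells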
ssDAF-12 act = S. stercoralis DAF-12 nuclear receptor activators, primary screen, cell-based, luminescence, HEK293, GRIP1 co-expression, lit1-tk-luc | HEK293 ssDAF-12/GRIP1 lit1-tk-luc reporter; % of 3 µM dafachronic acid response | Nuclear hormone receptor DAF-12 (Strongyloides stercoralis) | hit rate 1% among 370,000 | activation, % at 6.8 µM;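 active = activation above the mean over all tested compounds plus 3 SD, cut at about 0.9% in these data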;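 note: 0% = DMSO-only wells and 100% = 3 µM delta7-dafachronic acid wells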
DAX1 inh = DAX1 (NR0B1) inhibitors on StAR promoter, primary screen, cell-based, luminescence, SF-1 (NR5A1), full-length DAX-1. HEK293T StAR-luciferase reporter, SF-1/DAX-1 repression relief. inhibition, % at 6.8 µM. hit rate 1.1% among 370,000;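 active = inhibition above the mean over all tested compounds plus 3 SD, cut at about 3.6% in these data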;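 note: 0% = DAX-1 cells with DMSO and 100% = cells lacking DAX-1 with DMSO; higher inhibition means more luminescence from relief of DAX-1 repression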
hcDAF-12 act = H. contortus DAF-12 nuclear receptor activators, primary screen, cell-based, luminescence, HEK293, lit1-tk-luc reporter; HEK293 hcDAF-12 lit1-tk-luc reporter; 0% DMSO, 100% Δ7-dafachronic acid; activation, % at 6.8 µM; hit rate 1.4% among 370,000; AID 652067, 2013;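 active = activation above the mean of all tested compounds plus 3 SD, cut at about 5.5% in these data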;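 note: 100% = response to 3 µM Δ7-dafachronic acid high control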
DAX1 inh confirm = DAX1 (NR0B1) inhibitors relieving SF-1 repression, confirmation, cell-based, luminescence, HEK293T, full-length DAX-1, SF-1 activated StAR promoter. hit rate 87% among 2,400. inhibition, % at 6.8 µM. HEK293T StAR-promoter luciferase reporter, SF-1/DAX-1 repression. shares compounds with DAX1 inh;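 active = inhibition above the average of every tested compound plus 3 SD, cut at about 3.8% in these data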;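 note: 0% = DAX-1 cells with DMSO and 100% = no DAX-1 control cells with DMSO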
Target sequence (P51843 whole entry, looked up): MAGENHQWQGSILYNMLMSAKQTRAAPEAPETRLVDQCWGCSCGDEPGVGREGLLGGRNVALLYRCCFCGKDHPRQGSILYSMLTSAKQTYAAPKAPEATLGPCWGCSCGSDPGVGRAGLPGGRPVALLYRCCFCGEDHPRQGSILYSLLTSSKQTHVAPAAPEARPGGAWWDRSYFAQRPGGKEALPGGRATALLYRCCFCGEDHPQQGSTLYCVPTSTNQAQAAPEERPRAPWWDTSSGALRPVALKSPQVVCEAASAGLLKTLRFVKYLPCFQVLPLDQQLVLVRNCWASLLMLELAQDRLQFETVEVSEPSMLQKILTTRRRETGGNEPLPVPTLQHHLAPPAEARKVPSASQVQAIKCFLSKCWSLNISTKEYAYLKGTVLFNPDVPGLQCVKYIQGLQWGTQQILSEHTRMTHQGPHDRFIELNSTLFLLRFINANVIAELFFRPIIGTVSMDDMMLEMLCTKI
SF1 AF2mut Luc = StAR reporter signal changes without DAX1, counter-screen for DAX1 inhibitor project, cell-based, luminescence, AF-2 mutant SF-1, transactivation; shares compounds with DAX1 inh; HEK293 StAR-luciferase, SF-1 AF2 mutant; inhibition, % at 6.8 µM; hit rate 78% among 2,400;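 active = inhibition above the mean of all tested compounds plus 3 SD, cut at about 3% in these data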;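 note: 0% = DAX-1 transfected cells with DMSO and 100% = cells without DAX-1 with DMSO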
LXR ag = LXR agonists, Gal4 luciferase reporter, confirmation, counter-screen for hcDAF-12 agonist project, cell-based, luminescence, HEK293, H. contortus campaign | shares compounds with hcDAF-12 act | HEK293 Gal4-LXR tk-luc reporter, 24 h; normalized: DMSO 0%, positive control 100% | activation, % at 6.8 µM | 3,400 tested, under 10 active | AID 743027, 2013;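 active = mean percent activation of the reporter above a cutoff set as the average over tested compounds plus their standard deviation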
hcDAF12 ag = H. contortus DAF-12 receptor agonists, confirmation, cell-based, luminescence, HEK293, lit1-tk-luc, triplicate | shares compounds with hcDAF-12 act | HEK293 hcDAF-12 lit1-tk-luc reporter; % of Δ7-dafachronic acid response | activation, % at 6.8 µM | hit rate 61% among 3,400;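 active = mean activation across triplicate tests above the threshold derived from the earlier primary screen, cut at about 5.5% in these data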;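 note: 0% = DMSO only wells and 100% = 3 µM Δ7-dafachronic acid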
hgDAF12 ag = H. glycines DAF-12 receptor agonists, confirmation, cell-based, luminescence, HEK293, GAL4-LBD fusion | shares compounds with hgDAF12 agonist | HEK293 GAL4-hgDAF12 luciferase reporter, agonist mode; percent of butyrate response | activation, % at 6.8 µM | hit rate 80% among 3,300 | AID 743050, 2013;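 active = mean activation over triplicate wells above the hit cutoff derived from the earlier primary screen, cut at about 11% in these data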;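 note: 0% = DMSO low control and 100% = 2 mM sodium butyrate high control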
LXRb DAF12 ctr = LXR agonists, Gal4 luciferase reporter, confirmation, counter-screen for hgDAF-12 agonist project, cell-based, luminescence, HEK293, H. glycines campaign. shares compounds with hgDAF12 agonist. activation, % at 6.8 µM. 3,300 tested, under 10 active. 24 h. AID 743051, 2013;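 active = mean activation of the triplicate above a set limit carried over from the primary screen, none filed active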
* hit, by the source's call; · = no result given. Most compounds without a hit are left out; they make up all but 4.2% or so of the library.

SMILES | hgDAF12 agonist | SMARCA2 act | ssDAF-12 act | DAX1 inh | hcDAF-12 act | DAX1 inh confirm | SF1 AF2mut Luc | hgDAF12 ag | LXRb DAF12 ctr | others
O=[N+]([O-])c1cccc(COc2ccc(CN3CCCC3)cc2)c1 | 24* | 1 | 0 | 4.5* | 3 | 11* | 6.8* | 15* | 1
COc1ccccc1-c1nnc(SC/C(O)=C(\C#N)c2nc3ccccc3[nH]2)n1C1CCCCC1 | -1 | -5 | -1 | 1 | 2 | · | · | · | ·
Cc1cccc(C)c1-n1nnnc1C(c1ccnc2ccccc12)N1CCOCC1 (stereo unspecified) | 1 | 3 | -1 | 1 | 1 | · | · | · | ·
CC1=C/C(=N\NC(=S)NCCc2ccccc2)CC(C)(C)C1 | 5 | 2 | -1 | 2 | 5 | · | · | · | ·
Cc1ccc(C(=O)CSc2cc(C)[nH]c(=O)n2)cc1 | 15* | 5 | 0 | 12* | 3 | 11* | 8.3* | 16* | 1
COc1ccc(C(=O)N/N=C/c2ccccn2)cc1 | 13* | -1 | 0 | 4.5* | 1 | 6.6* | 4.1* | 13* | 0
COC(=O)[C@]12C[C@H](CC(=O)N3CCCCC3)C(=O)N(Cc3cccc4ccccc34)C1=C[C@H](COCc1ccccc1)O[C@@H]2C | -2 | -2 | 0 | 0 | -3 | · | · | · | ·
O=C(NCC(c1ccccc1)c1ccccc1)[C@H](Cc1c[nH]c2ccccc12)NC1(C(=O)NC2CCCCC2)CCN(Cc2ccccc2)CC1 | -2 | · | -1 | · | -3 | · | · | · | ·
CCCCCc1ccc(-c2ccc(/C=C/C(=O)O)cc2)nc1 | -7 | -7 | -2 | 1 | -3 | · | · | · | ·
Cn1c(NC(=O)CCC2CCCCC2)cc(=O)n(C)c1=O | 14* | 1 | 0 | 5.6* | 5 | 12* | 6.0* | 12* | 1
O=[N+]([O-])c1cccnc1NCCc1ccccc1 | 4 | -1 | -1 | 0 | 4 | · | · | · | ·
C1=C(c2cn(-c3nc4ccccc4s3)nn2)CCCC1 | 20* | 6 | 1 | 11* | 12* | 12* | 5.8* | 20* | 1 | LXR ag=2;hcDAF12 ag=8.5*
COc1ccc(C(=O)Nc2ccccc2C(=O)Nc2ccccc2C(=O)O)cc1 | 0 | 3 | 0 | 0 | -1 | · | · | · | ·
COc1ccc(CCNC(=O)C2CCN(C(=O)c3ccc([N+](=O)[O-])cc3)CC2)cc1 | -2 | 1 | -2 | 0 | 0 | · | · | · | ·
C=CCN1[C@@H](C)[C@@H](c2ccccc2)Oc2c(Cl)cccc2S1(=O)=O | 3 | 6 | -1 | -1 | 0 | · | · | · | ·
Cc1nc2cc(NC(=O)Nc3ccccc3Cl)ccc2n1C | 15* | 7 | 0 | 12* | 7.1* | 19* | 8.4* | 20* | 1 | LXR ag=2;hcDAF12 ag=7.8*
COc1cccc(CN2CCN(Cc3cc4ccccc4[nH]3)CC2CCO)c1 (stereo unspecified) | -1 | -4 | 0 | 0 | 3 | · | · | · | ·
Cc1ccn2c(Cc3ccccc3)c(-c3ccc(F)cc3)nc2c1 | 16* | 1 | 0 | 5.9* | 0 | 3 | 2 | 11* | 0
O=C(c1cc(-c2ccccc2)on1)N1CCCC1 | 14* | 4 | 1.3* | 6.1* | 4 | 11* | 4.5* | 15* | 1
O=C1CC(/C=C/c2ccccc2)=Nc2ccccc2N1 | 3 | 2 | -1 | 1 | -1 | · | · | · | ·
c1ccc(N=NC2=NN(c3ccccc3)CS2)cc1 | 16* | 1 | 1.7* | 6.5* | 16* | 7.0* | 3.4* | 12* | 0 | LXR ag=1;hcDAF12 ag=8.3*
O=C(N/N=C1/CC2C=CCC12)c1cccs1 (stereo unspecified) | 15* | 7 | 1.1* | 8.3* | 4 | 2 | 2 | 4 | 0
Cn1c(=O)cc(OCCCC(=O)Nc2cc(-c3ccncc3)ccn2)c2ccccc21 | -10 | · | -3 | · | -7 | · | · | · | ·
COc1ccc(-c2cn3nc(SCC(=O)NCC4CCCO4)ccc3n2)cc1 (stereo unspecified) | 14* | 2 | 0 | 13* | 5 | 8.5* | 4.0* | 15* | 1
COc1cc2c(c(OC)c1OC)-c1ccc(NC(=O)c3ccc(F)cc3)c(=O)cc1[C@@H](NC(C)=O)CC2 | -2 | -2 | 0 | 0 | 1 | · | · | · | ·
O=C1c2ccccc2C(=O)C1c1ccnc2ccccc12 | 21* | 6 | 5.1* | 5.3* | 24* | -2 | -4 | 8 | 1 | LXR ag=1;hcDAF12 ag=18*
Cc1ccc2nc(Cl)c(/C=N/Nc3ccc(C(=O)O)cc3)cc2c1 | 25* | 7 | 3.0* | 11* | 15* | 25* | 8.6* | · | · | LXR ag=2;hcDAF12 ag=16*
COc1ccc(-c2nnc(SCC(=O)/C(C#N)=C(\C)N)o2)cc1 | 16* | 2 | 1 | 4.7* | 6.7* | 13* | 4.5* | 18* | 1 | LXR ag=1;hcDAF12 ag=6.9*
CCc1ccc(CNCCNC(=O)c2ccco2)cc1 | 15* | 7 | 0 | 5.8* | 2 | 4.9* | 2.9* | 1 | 0

Assay outcomes: PubChem, The Scripps Research Institute Molecular Screening Center
